# In paper PMC7862700, “An all-to-all approach to the identification of sequence-specific readers for epigenetic DNA modifications on cytosine”:
# Legend:
# Test in all cases: DAPPL (digital affinity profiling via proximity ligation, sequencing); 10 mM Tris-HCl pH 7.5, 50 mM NaCl, 1 mM DTT, 4% glycerol, room temperature, 30 min; GST-TFs on glutathione beads, 16-mer random dsDNA library, 0.1% formaldehyde crosslink after washing; high values mean tight binding
# FLI1 = target: T1, FLI1 (Homo sapiens, UniProt Q01543 1-452); conditions: protein: recombinant; tags: N-terminal GST; dsDNA, one strand shown
# T1 sequence: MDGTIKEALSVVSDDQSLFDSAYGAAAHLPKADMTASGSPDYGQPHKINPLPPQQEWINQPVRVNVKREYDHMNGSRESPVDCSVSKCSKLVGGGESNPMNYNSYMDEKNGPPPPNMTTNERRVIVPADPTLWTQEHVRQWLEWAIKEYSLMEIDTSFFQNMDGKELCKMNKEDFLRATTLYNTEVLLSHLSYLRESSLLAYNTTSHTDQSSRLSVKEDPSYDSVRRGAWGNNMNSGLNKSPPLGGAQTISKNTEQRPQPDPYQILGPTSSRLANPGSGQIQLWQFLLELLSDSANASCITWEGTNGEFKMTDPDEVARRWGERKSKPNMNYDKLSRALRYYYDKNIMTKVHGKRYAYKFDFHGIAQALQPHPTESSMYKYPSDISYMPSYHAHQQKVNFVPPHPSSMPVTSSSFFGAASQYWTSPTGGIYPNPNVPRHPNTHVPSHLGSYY
# Procedure, shortened: (§1)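 Binding signal is defined as a hexamer's read frequency for one factor over its frequency for the tag-only sample. To obtain reads, GST-fused human transcription factors were expressed in yeast, captured on glutathione beads, barcoded with DNA and pooled with that sample. Pools met 200 nmole of a 16-mer random double-stranded DNA library in Tris/NaCl/DTT/glycerol buffer for 30 min at room temperature before washing, 0.1% formaldehyde crosslinking, proximity ligation (BsaI/T4 ligase, 1 h, 37 °C), PCR and Illumina NextSeq500 sequencing.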
# ELK1 = target: T2, ELK1 (Homo sapiens, UniProt P19419 1-428); conditions: protein: recombinant; tags: N-terminal GST; dsDNA, one strand shown
# T2 sequence: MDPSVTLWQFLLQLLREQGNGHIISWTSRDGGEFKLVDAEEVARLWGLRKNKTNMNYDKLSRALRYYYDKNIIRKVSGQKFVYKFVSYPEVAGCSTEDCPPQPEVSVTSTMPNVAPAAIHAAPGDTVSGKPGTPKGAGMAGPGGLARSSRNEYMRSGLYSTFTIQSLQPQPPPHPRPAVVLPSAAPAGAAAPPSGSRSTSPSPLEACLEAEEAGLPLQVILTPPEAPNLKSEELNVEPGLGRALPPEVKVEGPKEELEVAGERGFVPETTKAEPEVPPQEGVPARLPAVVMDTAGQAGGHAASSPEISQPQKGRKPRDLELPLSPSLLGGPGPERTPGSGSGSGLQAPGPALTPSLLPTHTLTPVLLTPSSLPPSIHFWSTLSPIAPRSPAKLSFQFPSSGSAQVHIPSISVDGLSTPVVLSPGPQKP
# Procedure, shortened: as §1
# GABPA = target: T3, GABPA (Homo sapiens, UniProt Q06546 1-454); conditions: protein: recombinant; tags: N-terminal GST; dsDNA, one strand shown
# T3 sequence: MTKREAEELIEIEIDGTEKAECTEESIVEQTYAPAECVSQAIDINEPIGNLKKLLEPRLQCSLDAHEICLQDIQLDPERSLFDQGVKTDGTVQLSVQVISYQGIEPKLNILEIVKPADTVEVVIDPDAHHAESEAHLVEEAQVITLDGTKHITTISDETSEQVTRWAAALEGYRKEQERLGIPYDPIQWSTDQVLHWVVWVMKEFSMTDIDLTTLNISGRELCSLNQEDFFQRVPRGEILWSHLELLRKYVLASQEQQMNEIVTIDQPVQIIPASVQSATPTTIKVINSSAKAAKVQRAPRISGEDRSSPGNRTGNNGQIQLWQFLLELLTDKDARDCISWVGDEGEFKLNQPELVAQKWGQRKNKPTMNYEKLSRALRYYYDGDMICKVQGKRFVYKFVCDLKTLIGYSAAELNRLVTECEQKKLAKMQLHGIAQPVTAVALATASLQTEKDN
# Procedure, shortened: as §1
# ERG = target: T4, ERG (Homo sapiens, UniProt P11308 1-479); conditions: protein: recombinant; tags: N-terminal GST; dsDNA, one strand shown
# T4 sequence: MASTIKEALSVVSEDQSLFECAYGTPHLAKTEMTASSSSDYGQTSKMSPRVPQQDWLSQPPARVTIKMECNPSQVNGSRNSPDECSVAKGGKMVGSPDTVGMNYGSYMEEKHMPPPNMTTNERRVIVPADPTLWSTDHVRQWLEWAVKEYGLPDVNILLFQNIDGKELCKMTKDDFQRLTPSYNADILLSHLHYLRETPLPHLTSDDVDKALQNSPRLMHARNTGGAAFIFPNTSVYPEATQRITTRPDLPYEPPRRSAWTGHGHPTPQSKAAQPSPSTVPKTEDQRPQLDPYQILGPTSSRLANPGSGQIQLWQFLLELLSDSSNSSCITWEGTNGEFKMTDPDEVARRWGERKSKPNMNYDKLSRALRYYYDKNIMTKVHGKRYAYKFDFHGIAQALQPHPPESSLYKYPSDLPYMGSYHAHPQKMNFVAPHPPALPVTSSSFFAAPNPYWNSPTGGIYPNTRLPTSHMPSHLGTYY
# Procedure, shortened: as §1
# ELF1 = ELF1 (Homo sapiens, UniProt P32519 1-619); conditions: protein: recombinant; tags: N-terminal GST; dsDNA, one strand shown
# Sequence of ELF1 (P32519 whole entry): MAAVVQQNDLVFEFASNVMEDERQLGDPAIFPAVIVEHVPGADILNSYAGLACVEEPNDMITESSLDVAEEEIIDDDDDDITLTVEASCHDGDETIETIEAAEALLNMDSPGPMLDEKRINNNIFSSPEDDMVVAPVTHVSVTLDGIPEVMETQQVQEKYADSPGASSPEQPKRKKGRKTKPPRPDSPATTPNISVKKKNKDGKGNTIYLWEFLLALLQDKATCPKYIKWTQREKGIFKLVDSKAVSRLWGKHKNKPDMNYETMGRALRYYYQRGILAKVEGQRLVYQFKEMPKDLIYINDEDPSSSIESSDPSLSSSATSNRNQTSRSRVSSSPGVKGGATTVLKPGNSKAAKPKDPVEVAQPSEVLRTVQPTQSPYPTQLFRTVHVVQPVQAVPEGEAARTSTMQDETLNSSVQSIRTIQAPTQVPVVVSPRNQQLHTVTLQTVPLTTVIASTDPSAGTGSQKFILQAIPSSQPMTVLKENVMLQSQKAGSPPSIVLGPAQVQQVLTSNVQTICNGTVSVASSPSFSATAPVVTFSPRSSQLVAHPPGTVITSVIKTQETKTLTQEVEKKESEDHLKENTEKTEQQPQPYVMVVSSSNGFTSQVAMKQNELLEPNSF
# Procedure, shortened: as §1
# EHF = target: T5, EHF (Homo sapiens, UniProt Q9NZC4 1-300); conditions: protein: recombinant; tags: N-terminal GST; dsDNA, one strand shown
# T5 sequence: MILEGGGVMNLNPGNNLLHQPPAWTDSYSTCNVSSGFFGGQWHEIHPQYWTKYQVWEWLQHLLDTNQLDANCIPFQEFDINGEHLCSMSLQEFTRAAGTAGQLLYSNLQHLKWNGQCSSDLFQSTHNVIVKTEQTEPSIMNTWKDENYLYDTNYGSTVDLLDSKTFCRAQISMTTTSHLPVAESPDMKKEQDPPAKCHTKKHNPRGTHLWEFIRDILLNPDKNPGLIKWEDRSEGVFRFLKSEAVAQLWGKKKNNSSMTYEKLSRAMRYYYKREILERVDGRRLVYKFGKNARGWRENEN
# Procedure, shortened: as §1
# SPI1 = SPI1 (Homo sapiens, UniProt P17947 1-270); conditions: protein: recombinant; tags: N-terminal GST; dsDNA, one strand shown
# Procedure, shortened: as §1
# SPIB = SPIB (Homo sapiens, UniProt Q01892 1-262); conditions: protein: recombinant; tags: N-terminal GST; dsDNA, one strand shown
# Sequence of SPIB (Q01892 whole entry): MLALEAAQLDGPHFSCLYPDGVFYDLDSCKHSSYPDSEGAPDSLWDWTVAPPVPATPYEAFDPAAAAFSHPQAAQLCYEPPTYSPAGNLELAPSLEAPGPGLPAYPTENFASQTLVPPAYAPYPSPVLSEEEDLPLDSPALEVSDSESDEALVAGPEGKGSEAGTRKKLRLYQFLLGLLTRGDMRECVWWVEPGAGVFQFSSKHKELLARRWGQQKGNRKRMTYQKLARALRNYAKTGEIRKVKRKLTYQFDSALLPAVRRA
# Procedure, shortened: as §1
# ELK3 = target: T6, ELK3 (Homo sapiens, UniProt P41970 1-407); conditions: protein: recombinant; tags: N-terminal GST; dsDNA, one strand shown
# T6 sequence: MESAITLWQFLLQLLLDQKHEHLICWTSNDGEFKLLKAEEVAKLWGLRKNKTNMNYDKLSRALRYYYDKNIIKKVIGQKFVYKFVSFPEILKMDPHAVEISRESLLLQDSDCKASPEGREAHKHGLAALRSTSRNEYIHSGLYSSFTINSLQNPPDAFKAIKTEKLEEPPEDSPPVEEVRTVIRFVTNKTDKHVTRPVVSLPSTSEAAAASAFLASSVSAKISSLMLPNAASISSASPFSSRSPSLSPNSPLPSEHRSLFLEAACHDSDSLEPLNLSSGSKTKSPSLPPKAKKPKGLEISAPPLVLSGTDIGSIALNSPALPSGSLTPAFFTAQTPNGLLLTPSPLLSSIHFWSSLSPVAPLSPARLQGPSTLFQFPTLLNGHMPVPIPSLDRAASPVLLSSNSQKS
# Procedure, shortened: as §1
# FEV = target: T7, FEV (Homo sapiens, UniProt Q99581 1-238); conditions: protein: recombinant; tags: N-terminal GST; dsDNA, one strand shown
# T7 sequence: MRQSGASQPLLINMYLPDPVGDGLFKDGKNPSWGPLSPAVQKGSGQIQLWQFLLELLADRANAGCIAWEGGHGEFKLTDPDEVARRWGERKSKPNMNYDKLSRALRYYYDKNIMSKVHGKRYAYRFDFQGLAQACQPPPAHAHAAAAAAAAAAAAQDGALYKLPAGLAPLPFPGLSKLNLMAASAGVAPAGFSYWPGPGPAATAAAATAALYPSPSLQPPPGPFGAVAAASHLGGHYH
# Procedure, shortened: as §1
# ETV5 = ETV5 (Homo sapiens, UniProt P41161 1-510); conditions: protein: recombinant; tags: N-terminal GST; dsDNA, one strand shown
# Sequence of ETV5 (P41161 whole entry): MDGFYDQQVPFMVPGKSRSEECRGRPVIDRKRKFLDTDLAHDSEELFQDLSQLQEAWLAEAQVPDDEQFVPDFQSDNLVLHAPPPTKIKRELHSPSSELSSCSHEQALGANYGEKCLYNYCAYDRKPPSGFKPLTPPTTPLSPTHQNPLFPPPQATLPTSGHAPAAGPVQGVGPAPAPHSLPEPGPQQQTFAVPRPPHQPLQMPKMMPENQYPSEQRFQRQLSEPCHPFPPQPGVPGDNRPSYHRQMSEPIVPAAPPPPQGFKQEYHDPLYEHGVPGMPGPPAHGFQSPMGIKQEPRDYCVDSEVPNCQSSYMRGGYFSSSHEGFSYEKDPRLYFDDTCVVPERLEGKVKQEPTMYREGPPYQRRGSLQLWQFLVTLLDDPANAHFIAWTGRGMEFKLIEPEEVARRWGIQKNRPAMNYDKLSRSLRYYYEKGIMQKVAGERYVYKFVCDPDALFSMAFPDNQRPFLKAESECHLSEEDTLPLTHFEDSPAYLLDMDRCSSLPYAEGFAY
# Procedure, shortened: as §1
# HSF1 = HSF1 (Homo sapiens, UniProt Q00613 1-529); conditions: protein: recombinant; tags: N-terminal GST; chain copies: 3; dsDNA, one strand shown
# Sequence of HSF1 (Q00613 whole entry): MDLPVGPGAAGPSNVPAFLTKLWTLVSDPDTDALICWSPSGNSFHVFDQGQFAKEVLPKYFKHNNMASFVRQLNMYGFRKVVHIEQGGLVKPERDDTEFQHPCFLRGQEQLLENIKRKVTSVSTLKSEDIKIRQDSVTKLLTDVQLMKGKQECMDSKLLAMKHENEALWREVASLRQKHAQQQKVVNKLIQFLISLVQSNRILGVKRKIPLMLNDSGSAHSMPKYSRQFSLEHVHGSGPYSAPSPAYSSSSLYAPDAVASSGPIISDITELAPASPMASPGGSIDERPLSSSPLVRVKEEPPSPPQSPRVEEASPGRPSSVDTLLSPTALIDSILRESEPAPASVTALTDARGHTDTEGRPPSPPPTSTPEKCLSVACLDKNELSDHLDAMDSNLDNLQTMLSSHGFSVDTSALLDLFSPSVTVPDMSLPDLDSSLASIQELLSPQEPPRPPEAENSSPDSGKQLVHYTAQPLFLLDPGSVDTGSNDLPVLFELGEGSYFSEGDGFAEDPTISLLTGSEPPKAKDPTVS
# Procedure, shortened: as §1
# SPIC = target: T8, SPIC (Homo sapiens, UniProt Q8N5J4 1-248); conditions: protein: recombinant; tags: N-terminal GST; dsDNA, one strand shown
# T8 sequence: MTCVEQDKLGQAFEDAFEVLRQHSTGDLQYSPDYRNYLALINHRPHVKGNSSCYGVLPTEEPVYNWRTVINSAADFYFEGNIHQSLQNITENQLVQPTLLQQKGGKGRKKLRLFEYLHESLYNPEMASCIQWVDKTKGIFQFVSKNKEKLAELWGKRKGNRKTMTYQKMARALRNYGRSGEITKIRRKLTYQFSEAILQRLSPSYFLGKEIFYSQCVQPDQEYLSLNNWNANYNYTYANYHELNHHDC
# Procedure, shortened: as §1
# ELF4 = ELF4 (Homo sapiens, UniProt Q99607 1-663); conditions: protein: recombinant; tags: N-terminal GST; dsDNA, one strand shown
# Sequence of ELF4 (Q99607 whole entry): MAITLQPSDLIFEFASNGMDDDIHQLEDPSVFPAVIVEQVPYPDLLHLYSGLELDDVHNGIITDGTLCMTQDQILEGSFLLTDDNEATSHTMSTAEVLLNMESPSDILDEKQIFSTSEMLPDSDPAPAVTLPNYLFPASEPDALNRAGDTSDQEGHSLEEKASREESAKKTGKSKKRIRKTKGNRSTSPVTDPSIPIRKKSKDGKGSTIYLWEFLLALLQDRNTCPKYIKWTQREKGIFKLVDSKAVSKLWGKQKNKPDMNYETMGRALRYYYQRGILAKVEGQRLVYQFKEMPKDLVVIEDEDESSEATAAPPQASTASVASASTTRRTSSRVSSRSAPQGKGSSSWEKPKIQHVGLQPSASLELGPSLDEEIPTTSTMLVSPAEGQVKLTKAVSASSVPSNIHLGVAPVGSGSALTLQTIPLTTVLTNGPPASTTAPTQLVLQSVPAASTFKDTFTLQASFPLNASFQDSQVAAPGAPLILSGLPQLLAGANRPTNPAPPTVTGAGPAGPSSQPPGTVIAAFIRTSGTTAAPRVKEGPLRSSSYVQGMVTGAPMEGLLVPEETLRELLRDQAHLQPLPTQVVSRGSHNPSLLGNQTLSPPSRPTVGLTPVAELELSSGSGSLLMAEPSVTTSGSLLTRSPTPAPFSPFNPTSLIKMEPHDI
# Procedure, shortened: as §1
# ELK4 = target: T9, ELK4 (Homo sapiens, UniProt P28324-2 1-405); conditions: protein: recombinant; tags: N-terminal GST; dsDNA, one strand shown
# T9 sequence: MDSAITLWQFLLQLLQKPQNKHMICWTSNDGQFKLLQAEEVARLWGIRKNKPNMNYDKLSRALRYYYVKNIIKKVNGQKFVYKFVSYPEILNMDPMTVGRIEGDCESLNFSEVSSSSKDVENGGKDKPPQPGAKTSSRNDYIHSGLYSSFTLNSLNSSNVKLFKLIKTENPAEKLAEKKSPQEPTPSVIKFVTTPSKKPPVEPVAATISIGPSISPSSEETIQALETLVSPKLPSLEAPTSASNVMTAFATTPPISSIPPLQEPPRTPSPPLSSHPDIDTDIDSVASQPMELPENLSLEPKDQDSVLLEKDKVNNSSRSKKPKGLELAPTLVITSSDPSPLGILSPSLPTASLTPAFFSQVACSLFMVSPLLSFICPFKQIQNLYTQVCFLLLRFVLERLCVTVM
# Procedure, shortened: as §1
# ETV2 = target: T10, ETV2 (Homo sapiens, UniProt O00321 1-342); conditions: protein: recombinant; tags: N-terminal GST; dsDNA, one strand shown
# T10 sequence: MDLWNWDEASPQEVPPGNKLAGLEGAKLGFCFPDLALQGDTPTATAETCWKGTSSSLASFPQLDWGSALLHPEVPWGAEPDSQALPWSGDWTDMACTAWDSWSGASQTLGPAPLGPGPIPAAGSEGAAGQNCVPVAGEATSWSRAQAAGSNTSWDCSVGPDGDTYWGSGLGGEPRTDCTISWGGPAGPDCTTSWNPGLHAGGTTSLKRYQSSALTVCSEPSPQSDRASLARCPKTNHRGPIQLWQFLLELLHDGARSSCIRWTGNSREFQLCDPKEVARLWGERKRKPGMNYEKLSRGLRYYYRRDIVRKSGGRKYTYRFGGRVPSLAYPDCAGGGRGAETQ
# Procedure, shortened: as §1
# ELF3 = target: T11, ELF3 (Homo sapiens, UniProt P78545 1-371); conditions: protein: recombinant; tags: N-terminal GST; dsDNA, one strand shown
# T11 sequence: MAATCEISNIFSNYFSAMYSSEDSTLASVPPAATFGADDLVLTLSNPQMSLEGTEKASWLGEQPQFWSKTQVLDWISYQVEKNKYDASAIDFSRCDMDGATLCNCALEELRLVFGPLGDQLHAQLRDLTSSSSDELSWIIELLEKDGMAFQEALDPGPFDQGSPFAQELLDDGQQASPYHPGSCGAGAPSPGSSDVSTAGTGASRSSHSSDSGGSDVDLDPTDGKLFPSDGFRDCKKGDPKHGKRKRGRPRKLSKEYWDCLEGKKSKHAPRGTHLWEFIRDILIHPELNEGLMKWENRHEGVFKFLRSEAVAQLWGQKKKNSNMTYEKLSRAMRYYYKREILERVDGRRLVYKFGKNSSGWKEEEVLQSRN
# Procedure, shortened: as §1
# CRX = CRX (Homo sapiens, UniProt O43186 1-299); conditions: protein: recombinant; tags: N-terminal GST; dsDNA, one strand shown
# Sequence of CRX (O43186 whole entry): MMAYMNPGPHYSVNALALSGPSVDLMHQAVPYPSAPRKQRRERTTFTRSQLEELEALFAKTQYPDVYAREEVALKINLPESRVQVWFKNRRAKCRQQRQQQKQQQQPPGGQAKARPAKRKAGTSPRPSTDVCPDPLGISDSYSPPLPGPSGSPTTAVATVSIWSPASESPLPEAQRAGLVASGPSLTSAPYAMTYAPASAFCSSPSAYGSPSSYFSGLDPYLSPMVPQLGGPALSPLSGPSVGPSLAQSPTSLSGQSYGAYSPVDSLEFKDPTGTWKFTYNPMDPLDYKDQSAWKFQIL
# Procedure, shortened: as §1
# ETV1 = ETV1 (Homo sapiens, UniProt P50549 1-477); conditions: protein: recombinant; tags: N-terminal GST; dsDNA, one strand shown
# Sequence of ETV1 (P50549 whole entry): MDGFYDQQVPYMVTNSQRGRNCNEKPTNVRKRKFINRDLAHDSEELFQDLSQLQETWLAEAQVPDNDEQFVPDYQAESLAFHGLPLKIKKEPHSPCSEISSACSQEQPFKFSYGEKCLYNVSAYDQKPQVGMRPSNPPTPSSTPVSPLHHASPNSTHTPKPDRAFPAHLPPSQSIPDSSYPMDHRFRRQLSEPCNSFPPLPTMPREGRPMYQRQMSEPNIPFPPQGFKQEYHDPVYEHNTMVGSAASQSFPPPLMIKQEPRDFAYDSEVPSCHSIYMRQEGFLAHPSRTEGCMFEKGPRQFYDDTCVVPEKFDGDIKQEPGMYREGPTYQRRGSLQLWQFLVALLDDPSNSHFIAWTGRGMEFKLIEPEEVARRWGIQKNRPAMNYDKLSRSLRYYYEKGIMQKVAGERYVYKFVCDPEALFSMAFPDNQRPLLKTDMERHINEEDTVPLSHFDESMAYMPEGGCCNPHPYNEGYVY
# Procedure, shortened: as §1
sequence,measurement,setting,value
AACATC,binding signal,FLI1,"1.5 fold enrichment (6-mer frequency, TF over GST control)"
same,binding signal,ELK1,"1.35 fold enrichment (6-mer frequency, TF over GST control)"
same,binding signal,GABPA,"1.41 fold enrichment (6-mer frequency, TF over GST control)"
same,binding signal,ERG,"1.48 fold enrichment (6-mer frequency, TF over GST control)"
same,binding signal,ELF1,"1.45 fold enrichment (6-mer frequency, TF over GST control)"
same,binding signal,EHF,"1.51 fold enrichment (6-mer frequency, TF over GST control)"
same,binding signal,SPI1,"1.45 fold enrichment (6-mer frequency, TF over GST control)"
same,binding signal,SPIB,"1.37 fold enrichment (6-mer frequency, TF over GST control)"
same,binding signal,ELK3,"1.47 fold enrichment (6-mer frequency, TF over GST control)"
same,binding signal,FEV,"1.63 fold enrichment (6-mer frequency, TF over GST control)"
same,binding signal,ETV5,"1.51 fold enrichment (6-mer frequency, TF over GST control)"
same,binding signal,HSF1,"1.3 fold enrichment (6-mer frequency, TF over GST control)"
same,binding signal,SPIC,"1.44 fold enrichment (6-mer frequency, TF over GST control)"
same,binding signal,ELF4,"1.41 fold enrichment (6-mer frequency, TF over GST control)"
same,binding signal,ELK4,"1.41 fold enrichment (6-mer frequency, TF over GST control)"
same,binding signal,ETV2,"1.45 fold enrichment (6-mer frequency, TF over GST control)"
same,binding signal,ELF3,"1.5 fold enrichment (6-mer frequency, TF over GST control)"
same,binding signal,CRX,"1.12 fold enrichment (6-mer frequency, TF over GST control)"
same,binding signal,ETV1,"1.43 fold enrichment (6-mer frequency, TF over GST control)"
